assay: probe aNog binding to arrayed compounds – biochemical, biotinylated probe, 635/667 nm fluorescence, primary screen (AID 1115); conditions: small-molecule microarray, higher = more signal;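 note: probe is biotinylated aNog protein used at 0.15 µg/mL for 1 h at 4 C; z-score combines 667 nm fluorescence of each spot with its signal to noise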

SMILES | composite z-score
Cc1ccc(S[C@]2(C(=O)NCC(F)(F)F)CC(=O)N(Cc3cc(C(F)(F)F)cc(C(F)(F)F)c3)[C@@H]2c2ccc(CO)cc2)cc1 | 0.162
COCCOC(=O)N1C(=O)[C@@]2(c3ccccc31)[C@H](c1ccc(O)cc1)N1[C@H](c3ccccc3)[C@H](c3ccccc3)OC(=O)[C@H]1[C@@H]2C(=O)N1CCN(c2ncccn2)CC1 | 0.927
CCCCC(CC)C(O)C1C=CC2C(=O)N(c3ccccc3)C(=O)C2N1Nc1ccccc1F (stereo not given) | 1.1
COC(=O)C/C=C/C[C@]1(O)C(=O)N(C)c2ccccc21 | -0.252
COCCOC(=O)N1C(=O)[C@@]2(c3cc(C#CCCO)ccc31)[C@H](c1ccc(OCCO)cc1)N1[C@H](c3ccccc3)[C@H](c3ccccc3)OC(=O)[C@H]1[C@@H]2C(=O)Nc1nc2ccccc2s1 | 0.0947
CC(C)c1ccc(NN2C(C(O)c3ccc(F)cc3)C=CC3C(=O)N(c4ccccc4)C(=O)C32)cc1 (stereo not given) | 1.75
O=C1[C@H]2C=C(I)[C@H](C[C@@H]2OCCOCCO)[C@@]12CO2 | 0.101
COC(=O)[C@@]1(Cc2ccc(F)cc2)[C@H]2c3cc(C(=O)N4CCCC4)n(CCc4c[nH]c5ccccc45)c3C[C@H]2CN1C(=O)c1ccccc1 | 2.08
O=C1OCCC/C=C\[C@H]2OC34C=CCN(c5ccc6ccccc6c5)C(=O)[C@H]3N(CCO)C(=O)[C@@H]4C12 (stereo not given in full) | -0.0631
Cc1ccc(S[C@]2(C(=O)O)CC(=O)N(C3CCCCC3)[C@@H]2c2ccc(CO)cc2I)cc1 | 1.06
CCCCC(CC)C(O)C1C=CC2C(=O)N(C)C(=O)C2N1Nc1ccccc1 (stereo not given) | 0.558
N#Cc1ccc(NN2C(C(O)c3ccc(Br)cc3)C=CC3C(=O)N(c4ccccc4)C(=O)C32)cc1 (stereo not given) | 2.03
Oc1ccc2cc[n+](Cc3cc4c(cc3Br)OCO4)cc2c1 | -0.0546
Cc1cc(C)c(C(O)C2C=CC3C(=O)N(c4ccccc4)C(=O)C3N2Nc2ccccc2F)c(C)c1 (stereo not given) | 1.32
COCCOC(=O)N1C(=O)[C@@]2(c3cc(C#CC4=CCCCC4)ccc31)[C@H](C(=O)Nc1nc3ccccc3s1)[C@H]1C(=O)O[C@H](c3ccccc3)[C@H](c3ccccc3)N1[C@@H]2c1ccc(O)cc1 | -0.483
COc1ccc([Si](C)(C)[C@H]2[C@H](CC(=O)N(CCO)Cc3ccccc3)O[C@@]3(C(=O)N(C)c4c(Br)cc(C)cc43)[C@@H]2C)cc1 | -0.291
O=C(c1ccccc1)N1C(=O)[C@]2(Cc3ccccc31)N=C(c1ccc(OCCCO)cc1)O[C@@H]2c1ccccc1 | -0.535
COc1ccc(CCNC(=O)[C@@]2(c3ccc([N+](=O)[O-])cc3)CC(=O)N(C3CCCCC3)[C@@H]2c2ccc(CO)cc2)cc1 | -0.203

SMILES | composite z-score
O=C(NCCN1CCOCC1)[C@@H]1c2ccccc2C(=O)N(Cc2ccccc2Cl)[C@H]1c1ccc(CO)cc1 | 0.414
CS(=O)(=O)CCOC(=O)C1=CC(c2ccc(CO)cc2)=CC(C2CC2)N(Cc2sc3ccccc3c2Cl)C=C1C(=O)OCCS(C)(=O)=O (stereo not given) | 0.611
CC1=C2[C@@H](CCc3ccccc3)OB(O)C[C@@H]2[C@@H]2C(=O)N(C)C(=O)[C@@H]2C1 | -0.137
CN1C2C=C(CCCO)C(C3C(=O)N(C(N)=O)C(=O)C32)C1C1CC1 (stereo not given) | -0.102
NCCCCCCNC(=O)[C@@H]1C[C@@H]2C(=O)N[C@@H](CCCCN)C(=O)N2[C@@H]1c1ccc(O)cc1 | -0.0087
CC1CC/C=C\[C@H]2OC34C=CCN(C(C)(C)C)C(=O)[C@H]3N(CCCCCO)C(=O)[C@@H]4C2C(=O)O1 (stereo not given in full) | -0.0105
Cc1ccc(F)cc1S(=O)(=O)N[C@@H]1CCN(Cc2ccc(Br)cc2)C1 | -0.252
COC(=O)[C@@]1(Cc2ccc(OC)cc2)[C@H]2c3cc(C(=O)N4CCCC4)n(CCO)c3C[C@H]2CN1C(=O)c1ccccc1 | 1.85
CCOC(=O)C[C@H]1[C@H](OC(=O)c2ccccc2-c2ccccc2)[C@@H](NC(=O)c2ccc3ccccc3c2)c2cc(OCCCO)ccc2N1C(=O)c1ccccc1 | 0.0043
CCCC1(C(=O)OC)C=C2C(=C(C)C(=O)C2C)CN1 (stereo not given) | 0.929
O=C1C2C=CC(C(O)C3CC=CCC3)N(Nc3ccccc3)C2C(=O)N1c1ccccc1 (stereo not given) | 0.821
CC(C)N1C(=O)C[C@@](C(=O)NC2CC2)(c2ccc([N+](=O)[O-])cc2)[C@H]1c1ccc(CO)cc1 | -0.566
C=C(C(=O)CC[C@H](OC(=O)c1ccccc1-c1ccccc1C(=O)O)c1cccc(OCCO)c1)C(C)C | -0.1
COC(=O)c1c(CC[C@@H](CO)NC(=O)N[C@@H](C)Cn2cc(-c3ccccn3)nn2)oc(C(C)=O)c1C(=O)OC | -0.0926
COCC(=C=CC[C@H](O)c1ccc(CO)o1)CCO | 0.502
COCC(=C=CC[C@H](O)c1ccc(OCCO)cc1)CCO | -0.0898
COc1cc(NN2C(C(O)c3ccco3)C=CC3C(=O)N(C)C(=O)C32)cc(OC)c1OC (stereo not given) | 0.415

Source: PubChem BioAssay
